# Screens from PubChem.
# D2 PAM-1: positively modulates the human D2 dopamine receptor allosterically. P14416. HEK293 T-REx D2, calcium flux, EC20 dopamine potentiation. potentiation, % at 10 µM. 0.34% of 340,000 active;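 active means potentiation over 3 SD above the plate norm, cut at about 30% in these data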; further: 0% is about no effect
# Target sequence (P14416 whole entry, looked up): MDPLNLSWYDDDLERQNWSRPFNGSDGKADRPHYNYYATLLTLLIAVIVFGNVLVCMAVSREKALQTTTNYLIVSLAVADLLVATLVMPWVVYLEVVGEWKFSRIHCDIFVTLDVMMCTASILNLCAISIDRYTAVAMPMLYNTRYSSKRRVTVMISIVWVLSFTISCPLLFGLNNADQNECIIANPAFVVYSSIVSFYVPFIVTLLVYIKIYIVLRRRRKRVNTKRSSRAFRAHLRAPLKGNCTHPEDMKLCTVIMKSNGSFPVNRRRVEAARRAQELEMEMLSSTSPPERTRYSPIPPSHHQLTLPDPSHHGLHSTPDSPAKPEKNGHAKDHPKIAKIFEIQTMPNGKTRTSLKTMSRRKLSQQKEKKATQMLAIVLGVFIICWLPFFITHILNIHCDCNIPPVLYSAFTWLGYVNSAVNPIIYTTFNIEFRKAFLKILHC
#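 Potentiation of an EC20 dopamine calcium response is measured in a force-coupled, tetracycline-inducible Hek293 Trex D2 line. Compound-only kinetic reads over 180 s flag agonists before dopamine addition.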
# D2 antag: antagonists of human D2 dopamine receptor. AID 485344. 2% of 340,000 active. inhibition, % at 10 µM. HEK293 TREx D2 cells, calcium flux, dopamine EC80. P14416; in the data active means inhibition above about 30%; inactive means below that, where a call was filed; further: 0% is about no effect
#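 HEK293 T-REx D2 cells, tet-induced, calcium dye no-wash. Cpd pintool add, 180 s kinetic, then EC80 DA, 180 s kinetic. Ca flux read.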
# D2 ag-1: agonists of human D2 dopamine receptor; P14416; HEK293 T-REx D2 cells, calcium flux agonist mode; activation, % at 2 µM; 0.53% of 340,000 active;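 active means activation over 3 SD above normal in the single-dose calcium agonist read, cut at about 30% in these data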; further: 0% is about no effect
#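 Calcium-flux readout, 1 cycle/sec over 180 s following compound pin transfer, in inducible HEK293 Trex D2 cells (force-coupled); dopamine controls included. Positive calcium responses during this window marked compounds as potential agonists.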
# D2 PAM-2: positive allosteric modulators of human D2 dopamine receptor. potentiation, % (test concentration not listed). P14416. 0.23% of 360,000 active. DiscoveRx D2 beta-arrestin cells, luminescence, 90 min; 100% = 57 uM dopamine signal; in the data active means potentiation above about 50%; inconclusive means mostly about 30% to 49%
#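 PathHunter beta-arrestin assay in DiscoveRx D2 cells. Compounds were added with an EC20 of dopamine (50 nM final) for 90 min at 37 deg C. Luminescence was read 1 h after detection reagent, with 57 uM dopamine as the EC100 control.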
# D2 ag-2: agonists of human D2 dopamine receptor (beta-arrestin); 0.084% of 360,000 active; AID 624465; P14416; DiscoveRx PathHunter D2 beta-arrestin, luminescence, 90 min; 100% = 57 uM dopamine signal; activation, % (no concentration beside the values); in the data active means activation above about 40%; inconclusive means between about 15% and that limit
#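 DiscoveRx PathHunter D2 beta-arrestin cells (2,100/well) attached overnight, then compound-stimulated 90 min at 37 C in HBSS/10 mM HEPES/0.1% Tween-20 buffer; beta-galactosidase complementation read by luminescence after 1 h at ambient temperature. Dopamine 57 uM final (EC100) as control.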
# LDHA block: inhibitors of human lactate dehydrogenase A; P00338; purified LDHA, NADH/diaphorase-resazurin fluorescence; hits give low values; activity change, % (values are at about 110 or 230 µM); 0.15% of 480,000 active; in the data active means activity change below about -30%; inconclusive means mostly about -25% to -30%;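 further: plate controls were DMSO wells for no effect and wells without enzyme for full effect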
#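 Resorufin fluorescence (ex540/em590), read at 0 and 20 min after diaphorase/resazurin addition, reports the NADH left after a 5 min room-temperature reaction of 2 nM human LDH5 with 0.06 mM NADH and 0.2 mM pyruvate.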
# D3 arrestin ag: confirmation of human D3 dopamine receptor agonists, beta-arrestin; AID 720506; Potency, µM (doses to about 76.9 µM), for inactives: at the top dose activation, most hits filed as activators; DiscoveRx D3 beta-arrestin cells, luminescence, 90 min; shares compounds with D2 ag-1; 4% of 2,300 active;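 further: potency means the concentration at half of the fitted maximal effect; 100% = dopamine control response; nearly all actives have a fitted effect of over 70% in size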
# D2 ag-3: counter-screen for D3 agonists: human D2 dopamine receptor agonism | shares compounds with D2 ag-1 | Potency, µM (top dose mostly 76.9 µM), for inactives: at the highest dose activation, most hits filed as activators | AID 720507 | 5.9% of 2,300 active | DiscoveRx PathHunter D2 beta-arrestin, luminescence, 90 min; response scale: percent relative to full dopamine signal; further: potency means the concentration at half of the fitted maximal effect; % of control where 0% means no effect; nearly all actives have a fitted effect of over 70% in size
# * marks the source's active call; other numbers are inactive results; ? = inconclusive; / = no result shown. In the library only some 2.1% were active in any assay of this set; here they are far more common. Unless noted, the call rests on the fitted dose curve; in most records, active means well fitted activation curve with a large enough effect; inconclusive means small, poorly fitted or top-dose-only effect; inactive means flat fitted curve, though single readings scatter.
SMILES,D2 PAM-1,D2 antag,D2 ag-1,D2 PAM-2,D2 ag-2,LDHA block,D3 arrestin ag,D2 ag-3
CCCn1c(C)c(C(=O)OCc2ccccc2)c2cc(O)ccc21,/,/,/,/,/,17.2,/,/
COc1cc2c3c(c1OC)-c1cc(O)ccc1CC3NCC2 (stereo unspecified),-10.2,0.0,20.5,-12.7,8.7,0.7,-3.7%,15.8%
S=C(NCCc1ccccc1)N1Cc2cc(-c3ccccc3)ccc2-n2nncc2C1,/,/,/,3.5,?,-6.0,/,/
COc1ccc(C(=O)C(Cc2ccccc2)N(C)C)cc1 (stereo unspecified),-3.3,1.5,1.0,-20.9,-2.5,-10.6,/,/
CC(C)(C)c1cc(C=C(C#N)C#N)cc(C(C)(C)C)c1O,-3.0,20.0,7.3,-12.4,-9.2,-2.6,?,0.6%
CN(C)c1ccc(-[n+]2ccc(-c3cc[n+](-c4ccc(N(C)C)cc4)cc3)cc2)cc1,/,/,/,/,/,46.2,/,/
O=c1oc2ccccc2c(O)c1C(c1ccccc1)c1c(O)c2ccccc2oc1=O,/,/,/,/,/,-10.0,/,/
O=C1NC(=S)NC(=O)C1=Cc1ccc(OCc2ccccc2)cc1,/,/,/,-9.8,-0.2,?,/,/
C[N+](C)(C)CC1CCCCC1=O (stereo unspecified),/,/,/,/,/,-9.5,/,/
C[N+](C)(C)Cc1cccs1,/,/,/,/,/,-0.2,/,/
Clc1ccc(COc2cccc(CNC3CN4CCC3CC4)c2)c(Cl)c1 (stereo unspecified),/,/,/,/,/,7.7,/,/
CN1C(CC(O)c2ccccc2)CCCC1CC(O)c1ccccc1 (stereo unspecified),-9.5,2.8,0.2,-2.7,-2.0,-1.8,/,/
O=P(CN1CCN(c2ccccc2)CC1)(N1CCCCC1)N1CCCCC1,-1.2,36.5*,28.2,5.3,9.3,1.4,10.6%,12.9%
Clc1ccc2c(c1)C(c1ccccc1Cl)=NCc1nnc(N3CCN(CCOc4ccccc4)CC3)n1-2,-35.4,64.9*,57.7*,-18.5,3.3,1.5,?,20.2%
CN1CC2(c3ccccc3)CN(C)CC(c3ccccc3)(C1)C2=O,/,/,/,/,/,69.3,/,/
c1ccc(C2CC2)c(OCC2=NCCN2)c1,-9.3,47.0*,8.1,-14.8,-3.3,-8.6,-1.6%,24.1%
COC(=O)C1=C(c2ccc(OC(F)(F)F)cc2)C[C@@H]2CC[C@H]1N2C(=O)N1CCOCC1,-1.6,17.0,0.4,-0.4,-6.7,-1.3,-3.1%,5.1%
C[N+](C)(C)CC1CC1,/,/,/,/,/,5.3,/,/
Cc1ccc(-c2cc(-c3ccc(C)cc3)[n+](-c3ccccc3)c(-c3ccc(C)cc3)c2)cc1,1.2,48.9*,28.0,-88.3,4.0,0.4,15.9%,18.0%
NCCc1ccc(O)cc1,13.2,46.6*,51.1*,-12.4,-3.7,-6.9,?,7.7%
N[n+]1cn[nH]c1,/,/,/,/,/,4.6,/,/
Clc1ccc2c(c1)C(c1ccccc1Cl)=NCc1nnc(N3CCN(CCSc4ccccc4)CC3)n1-2,-6.4,-6.7,0.3,-3.7,-5.2,4.9,/,/
COC(=O)C1=C(c2cc3ccccc3s2)C[C@@H]2CC[C@H]1N2C,-7.3,58.2*,29.0,-25.8,3.5,-3.4,6.7%,22.1%
COC(=O)C1=C(c2ccc(OC(F)(F)F)cc2)C[C@@H]2CC[C@H]1N2C(=O)NC1CC1,10.1,-13.9,-0.1,-4.9,-8.2,0.8,0.2%,5.1%
NCC(O)c1cc(O)c(O)cc1F (stereo unspecified),-5.2,81.2*,66.8*,-0.3,-4.0,-13.9,-0.3%,12.6µM*
COc1ccc(CN2CCN(c3ccccc3F)CC2)cc1O,/,/,/,-31.7,10.8,-11.5,14.9%,21.7%
CC/C(=N\Nc1ccccc1)c1c(O)[nH]c(=O)[nH]c1=O,0.0,-17.6,0.0,-23.6,-4.2,-1.9,/,/
COc1ccccc1N1CCN(Cc2ccc(F)cc2)CC1,-22.1,75.9*,38.4*,-10.9,5.8,-1.7,-4.3%,-0.6%
